Data on 19 compounds can be found in PubChem BioAssay AID2533 (National Center for Advancing Translational Sciences (NCATS), 2010).

Molecules are shown by their SMILES. Values joined by “and” are separate entries in the source; they are usually repeats but may differ in a detail not shown here. Equal entries are not always repeated. Records with an inconclusive call do not appear. Some compounds were tested as several samples or in several runs, with calls that do not always agree. Active and inactive are the calls of the source. The call rests on the fitted dose curve; in most records, active means well fitted activation curve with a large enough effect; inconclusive means small, poorly fitted or top-dose-only effect; inactive means flat fitted curve, though single readings scatter.
Potency means the concentration at half of the fitted maximal effect.

Pyruvate kinase PKM (Homo sapiens), sequence (P14618 whole entry, looked up, canonical isoform): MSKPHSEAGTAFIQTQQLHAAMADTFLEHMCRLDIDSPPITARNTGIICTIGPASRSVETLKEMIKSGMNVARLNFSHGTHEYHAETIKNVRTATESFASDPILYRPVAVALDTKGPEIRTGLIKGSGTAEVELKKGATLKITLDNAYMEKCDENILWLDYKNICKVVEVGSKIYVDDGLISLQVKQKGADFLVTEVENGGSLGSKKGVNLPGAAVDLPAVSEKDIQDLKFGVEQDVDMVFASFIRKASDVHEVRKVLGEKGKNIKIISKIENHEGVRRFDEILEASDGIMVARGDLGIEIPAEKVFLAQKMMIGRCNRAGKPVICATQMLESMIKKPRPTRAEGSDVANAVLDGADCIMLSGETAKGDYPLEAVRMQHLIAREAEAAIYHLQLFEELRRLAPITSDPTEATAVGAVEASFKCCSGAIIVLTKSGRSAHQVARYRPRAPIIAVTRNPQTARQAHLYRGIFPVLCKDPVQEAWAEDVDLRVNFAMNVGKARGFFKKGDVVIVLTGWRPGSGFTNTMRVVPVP

In the test the target is Pyruvate kinase PKM (Homo sapiens) (UniProt P14618). Briefly: Confirmation Concentration-Response Assay for Activators of Human Muscle isoform 2 Pyruvate Kinase: for Probe SAR. Further: nearly all actives have a fitted effect of over 60% in size. On activity change, positive = activation: % of control where 0% means no effect. To be noted: purified PKM2, ATP generation, Kinase-Glo luminescence; series mostly up to 57.5 µM; activity change, positive = activation: at the top concentration. The method in brief:
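ATP generation was detected by luciferase-coupled luminescence (Kinase-Glo). The reaction ran for 1 hour at room temperature with 0.1 mM ADP, 0.5 mM PEP and 0.1 nM purified hPK-M2 in 50 mM imidazole, pH 7.2, with 7 mM MgCl2. The enzyme was set at intermediate activity so activators could be detected.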
On the technique in general: In Kinase-Glo more light means more ATP remaining.
Consider `O=C(O)c1ccccc1SC1=NS(=O)(=O)c2ccccc21`, for which the Potency is 32600 nM [inhibitor] (active).

For `Cc1ccc(C)c(O)c1`, the “activity change, positive = activation” value is 1.47% (inactive).

For `Cc1ccc(NS(=O)(=O)c2ccc3c(c2)N(C)CCO3)cc1C`, the Potency was 18300 nM (active).

Turning to `Cc1ccc(N2C(=O)c3ccccc3C2=O)c(C)c1`, the “activity change, positive = activation” value was 0.597% (inactive).

Consider `O=S1(=O)N=C(Oc2cccc(Br)c2)c2ccccc21`, for which the “activity change, positive = activation” value is -0.387% (inactive).

Turning to `Cc1ccc(-c2nc3cccc(C)n3c2Nc2ccc(F)cc2)o1`, the “activity change, positive = activation” value is 12.2% (inactive).

On to `Cc1ccc(NS(=O)(=O)c2cc3c(cc2Cl)NC(=O)CO3)cc1C`, for which the Potency is 410 nM (active).

Take `O=S1(=O)N=C(Oc2ccccc2-c2ccccc2)c2ccccc21`: the “activity change, positive = activation” value was -14.7% (inactive).

`O=S1(=O)N=C(Sc2ccc3c(c2)OCCO3)c2ccccc21`: the “activity change, positive = activation” value is -17.2% (inactive).

As for `O=C1CCc2cc(Cl)c(S(=O)(=O)Nc3ccc(Cl)c(Cl)c3)cc2N1`, the Potency is 73 nM (active).

With `Cc1ccc(Nc2c(-c3ccc(C)o3)nc3ccccn23)cc1`, the “activity change, positive = activation” value was 20.3% (inactive).

For the compound `Cc1cc2c(s1)c1cnn(Cc3ccccc3F)c(=O)c1n2C`, the Potency result is “inactive and 231 nM (active)”.

With `Cc1ccc(-c2nc3ccccn3c2Nc2ccccc2C)o1`, the “activity change, positive = activation” value is 29.2% (inactive).

As to `COc1ccc(N2C(=O)c3ccccc3C2=O)cc1`, the “activity change, positive = activation” value is 7.73% (inactive).

For `Cc1cc2c(s1)c1cnn(Cc3cc(F)c(F)cc3F)c(=O)c1n2C`, the Potency is 1120 nM (active).

With `COC(=O)c1ccccc1S(=O)(=O)Nc1cc(=O)c2ccccc2[nH]1`, the “activity change, positive = activation” value is 0.863% (inactive).

Consider `Cc1ccc(NS(=O)(=O)c2ccc3c(c2)CCC(=O)N3)cc1Cl`, for which the Potency was 326 nM (active).

As to `O=S1(=O)N=C(Sc2cccc3cccnc23)c2ccccc21`, the “activity change, positive = activation” value is -20.5% (inactive).

`O=C1CCc2cc(S(=O)(=O)Nc3cccc4ccccc34)ccc2N1`: the Potency was 13000 nM (active).
